# Measurements reported in the supplement of paper PMC6279402.
# Counter-ions that a name gives are not always drawn. ± gives the standard deviation of the averaged measurements.
# Tested on: A549
# Assay: relative viability (normalised to negative control = 1, bortezomib = 0) (fraction); higher = less cytotoxic
# Settings: inflammatory serum-free RHB-A with cytokines + LPS, 5 d + 24 h CellTiter-Blue
# [1] = compound 30 nM, GSK126 pretreatment: 5 uM GSK126
# [2] = compound 30 nM, GSK126 pretreatment: none (vehicle)
# [3] = compound 300 nM, GSK126 pretreatment: 5 uM GSK126
# [4] = compound 300 nM, GSK126 pretreatment: none (vehicle)
Structure (SMILES),relative viability [1],relative viability [2],relative viability [3],relative viability [4]
C[S+]([O-])c1ccc(-c2nc(-c3ccc(F)cc3)c(-c3ccncc3)[nH]2)cc1 (stereo not drawn),1.03 ± 0.22,0.902 ± 0.11,1.3 ± 0.14,1.14 ± 0.13
Clc1ccc(Nc2nnc(Cc3ccncc3)c3ccccc23)cc1 [Vatalanib],0.822 ± 0.036,0.791 ± 0.044,0.84 ± 0.074,0.874 ± 0.05
CNC(=O)c1c(F)cccc1Nc1nc(Nc2cc3c(cc2OC)CCN3C(=O)CN(C)C)nc2[nH]ccc12,0.762 ± 0.059,0.792 ± 0.067,0.295 ± 0.019,0.431 ± 0.015
COc1c2occc2cc2ccc(=O)oc12 [Methoxsalen],0.902 ± 0.065,0.883 ± 0.11,0.881 ± 0.026,0.906 ± 0.057
COc1cc2/c(=N/c3ccc(Br)cc3F)nc[nH]c2cc1OCC1CCN(C)CC1 [Vandetanib],0.923 ± 0.1,0.924 ± 0.083,0.742 ± 0.12,0.705 ± 0.044
CN(C)Cc1cccc(N=C(c2ccccc2)c2c(O)[nH]c3cc(C(N)=O)ccc23)c1,0.984 ± 0.17,0.911 ± 0.16,1.08 ± 0.2,0.942 ± 0.13
Nc1nc(Nc2ccc(S(N)(=O)=O)cc2)nn1C(=O)c1c(F)cccc1F,0.96 ± 0.1,0.927 ± 0.15,1.12 ± 0.067,1.07 ± 0.099
COC(=O)c1ccc2c(C(=Nc3ccc(N(C)C(=O)CN4CCN(C)CC4)cc3)c3ccccc3)c(O)[nH]c2c1 [BIBF1120(Vargatef)],0.825 ± 0.044,0.812 ± 0.16,0.844 ± 0.13,1.01 ± 0.18
Nc1ncn([C@@H]2O[C@H](CO)[C@@H](O)[C@H]2O)c(=O)n1 [Azacitidine; 5-azacytidine],0.841 ± 0.27,0.854 ± 0.13,0.903 ± 0.15,0.996 ± 0.13
CCC[C@H](NC(=O)/C(C#N)=C/c1cccc(Br)n1)c1ccccc1,0.926 ± 0.078,0.929 ± 0.044,0.973 ± 0.14,1.04 ± 0.065
Cc1cc(Nc2nc(N[C@@H](C)c3ncc(F)cn3)ncc2Cl)[nH]n1,0.912 ± 0.1,0.872 ± 0.08,1.15 ± 0.076,1.13 ± 0.017
Oc1cccc(-c2nc(N3CCOCC3)c3oc4ncccc4c3n2)c1,0.743 ± 0.082,0.805 ± 0.11,0.113 ± 0.011,0.127 ± 0.025
NCC(=O)CCC(=O)O [Aminolevulinic acid hydrochloride; Aminolevulinic acid],1.08 ± 0.17,0.985 ± 0.1,1.05 ± 0.12,0.981 ± 0.053
"O=NN(CCCl)C(=O)NC1CCCCC1 [Lomustine, CCNU; Lomustine]",0.967 ± 0.15,0.973 ± 0.15,1.03 ± 0.11,0.976 ± 0.079
CNC(=O)c1cc(Oc2ccc(NC(=O)Nc3ccc(Cl)c(C(F)(F)F)c3)c(F)c2)ccn1 [Regorafenib; BAY 73-4506(Regorafenib)],0.913 ± 0.055,0.892 ± 0.016,1.02 ± 0.031,0.913 ± 0.014
CC/C(=C(\c1ccccc1)c1ccc(OCCN(C)C)cc1)c1ccccc1 [Tamoxifen citrate],0.967 ± 0.075,0.863 ± 0.019,0.909 ± 0.13,0.972 ± 0.024
S=C(NCc1ccc2c(c1)OCO2)N1CCN(c2ncnc3c2oc2ccccc23)CC1 [Amuvatinib (MP-470); MP-470],0.861 ± 0.067,0.848 ± 0.057,0.917 ± 0.15,1.07 ± 0.072
COc1cc2c(N3CCN(C(=O)Nc4ccc(OC(C)C)cc4)CC3)ncnc2cc1OCCCN1CCCCC1 [Tandutinib (MLN518)],0.74 ± 0.03,0.735 ± 0.071,0.829 ± 0.075,0.862 ± 0.1
COC(=O)Nc1ccc(-c2nc(N3CCOCC3)c3cnn(C4CCN(Cc5cccnc5)CC4)c3n2)cc1,0.851 ± 0.12,0.869 ± 0.13,0.847 ± 0.061,0.832 ± 0.097
C#Cc1cccc(Nc2ncnc3cc(OCCOC)c(OCCO)cc23)c1 [OSI-420 (Desmethyl Erlotinib)],0.944 ± 0.086,0.91 ± 0.05,0.477 ± 0.047,0.505 ± 0.019
O=C(Cc1ccc(-c2ccc(OCCN3CCOCC3)cc2)cn1)NCc1ccccc1,0.319 ± 0.065,0.211 ± 0.026,0.388 ± 0.049,0.248 ± 0.05
CC(C)c1cnn2c(NCc3ccccc3)cc(NCCCCCCN)nc12 [BS-181 hydrochloride],0.804 ± 0.083,0.821 ± 0.11,0.853 ± 0.063,0.895 ± 0.049
Cn1cnc(-c2cc3nccc(Oc4ccc(NC(=S)NC(=O)Cc5ccccc5)cc4F)c3s2)c1,0.819 ± 0.071,0.832 ± 0.051,0.838 ± 0.093,0.945 ± 0.065
Cc1cc(Nc2cc(N3CCN(C)CC3)nc(/C=C/c3ccccc3)n2)n[nH]1,0.897 ± 0.13,0.929 ± 0.11,0.827 ± 0.17,0.769 ± 0.04
COc1cc2ncnc(Nc3ccc(F)c(Cl)c3)c2cc1OCCCN1CCOCC1 [Gefitinib(Iressa); Gefitinib],0.922 ± 0.11,0.873 ± 0.084,0.488 ± 0.11,0.472 ± 0.045
O=C(Nc1cccc(Cl)c1)Nc1ncc(CCNc2ncnc3ccsc23)s1 [SNS-314 Mesylate],0.763 ± 0.13,0.639 ± 0.054,0.689 ± 0.16,0.505 ± 0.1
CN(C)c1nc(N(C)C)nc(N(C)C)n1 [Altretamine],0.861 ± 0.011,0.87 ± 0.045,0.931 ± 0.02,0.887 ± 0.095
